Among all 5,500 compounds or so, about 2,000 (36%) were called active. Another 18% or so got no clear call; they are omitted. No stated cut-off is given here; in the data, active means normalized growth mostly below about 0.91 (no sharp cut-off); inconclusive means no clear call, values can overlap the other calls; inactive means mostly above about 0.92. Some of the results follow.
Test: chemical genetic growth profiling, strain panel (AID 1159580);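 further: tested at 20 µM; growth read once vehicle control cultures reached saturation at 30 °C; 1 = growth at the plate median or of vehicle wells; lower values mean less growth of the strain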
Details: growth OD

Measured: normalized growth

c1ccc2c(c1)[nH]c1cnccc12
inactive: S. cerevisiae deletion strains, locus YJR066W, strain TOR1, active compounds read low 0.956 | S. cerevisiae deletion strains, locus YKL009W, strain mrt4, active compounds read low 1.01 | S. cerevisiae deletion strains, locus YKL068W, active compounds read low 0.975 | S. cerevisiae deletion strains, locus YKL085W, strain MDH1 (second series), active compounds read low 0.98 | S. cerevisiae deletion strains, locus YKL085W, strain MDH1, active compounds read low 0.98 | S. cerevisiae deletion strains, locus YKL160W, strain elf1, active compounds read low 1.01 | S. cerevisiae deletion strains, locus YKL190W, strain CNB1, active compounds read low 0.993 | S. cerevisiae deletion strains, locus YKR001C, strain vps1, active compounds read low 0.962 | S. cerevisiae deletion strains, locus YKR026C, strain gcn3, active compounds read low 0.986 | S. cerevisiae deletion strains, locus YKR091W, strain srl3, active compounds read low 1 | S. cerevisiae deletion strains, locus YLL001W, strain dnm1, active compounds read low 1 | S. cerevisiae deletion strains, locus YLL026W, active compounds read low 0.996 | S. cerevisiae deletion strains, locus YLL041C, strain sdh2, active compounds read low 1 | S. cerevisiae deletion strains, locus YLR027C, strain aat2, active compounds read low 1.01 | S. cerevisiae deletion strains, locus YLR039C, strain RIC1, active compounds read low 0.893 | S. cerevisiae deletion strains, locus YLR058C, strain SHM2, active compounds read low 1.01 | S. cerevisiae deletion strains, locus YLR102C, strain apc9, active compounds read low 0.972 | S. cerevisiae deletion strains, locus YLR113W, strain HOG1, active compounds read low 1.03 | S. cerevisiae deletion strains, locus YLR221C, strain rsa3, active compounds read low 1 | S. cerevisiae deletion strains, locus YLR258W, strain gsy2, active compounds read low 0.998 | S. cerevisiae deletion strains, locus YLR262C, strain YPT6 (second series), active compounds read low 0.948 | S. cerevisiae deletion strains, locus YLR262C, strain YPT6, active compounds read low 0.947 | S. cerevisiae deletion strains, locus YLR268W, strain sec22, active compounds read low 0.952 | S. cerevisiae deletion strains, locus YLR320W, strain mms22, active compounds read low 0.994 | S. cerevisiae deletion strains, locus YLR330W, strain CHS5, active compounds read low 0.976 | S. cerevisiae deletion strains, locus YLR342W, strain FKS1 (second series), active compounds read low 1.02 | S. cerevisiae deletion strains, locus YLR342W, strain FKS1, active compounds read low 1 | S. cerevisiae deletion strains, locus YLR357W, strain rsc2, active compounds read low 0.99 | S. cerevisiae deletion strains, locus YLR370C, strain arc18, active compounds read low 1 | S. cerevisiae deletion strains, locus YLR371W, strain rom2, active compounds read low 0.983 | S. cerevisiae deletion strains, locus YLR384C, strain iki3, active compounds read low 0.992 | S. cerevisiae deletion strains, locus YLR418C, strain cdc73, active compounds read low 1.02 | S. cerevisiae deletion strains, locus YML016C, strain PPZ1, active compounds read low 0.991 | S. cerevisiae deletion strains, locus YML032C, strain rad52, active compounds read low 1.02 | S. cerevisiae deletion strains, locus YML120C, strain ndi1, active compounds read low 1 | S. cerevisiae deletion strains, locus YML124C, strain tub3, active compounds read low 0.987 | S. cerevisiae deletion strains, locus YMR058W, strain fet3, active compounds read low 0.996 | S. cerevisiae deletion strains, locus YMR078C, strain ctf18, active compounds read low 0.956 | S. cerevisiae deletion strains, locus YMR125W, strain sto1, active compounds read low 0.996 | S. cerevisiae deletion strains, locus YMR129W, active compounds read low 1.01 | S. cerevisiae deletion strains, locus YMR205C, strain PFK2, active compounds read low 0.977 | S. cerevisiae deletion strains, locus YMR223W, strain ubp8, active compounds read low 1 | S. cerevisiae deletion strains, locus YMR231W, strain pep5, active compounds read low 0.994 | S. cerevisiae deletion strains, locus YMR263W, strain SAP30, active compounds read low 0.982 | S. cerevisiae deletion strains, locus YMR307W, strain GAS1, active compounds read low 1.23 | S. cerevisiae deletion strains, locus YNL067W, strain RPL9B, active compounds read low 0.986 | S. cerevisiae deletion strains, locus YNL071W, strain lat1, active compounds read low 1.01 | S. cerevisiae deletion strains, locus YNL153C, strain GIM3, active compounds read low 0.971 | S. cerevisiae deletion strains, locus YNL183C, strain NPR1, active compounds read low 0.965 | S. cerevisiae deletion strains, locus YNL209W, strain ssb2, active compounds read low 1.01 | S. cerevisiae deletion strains, locus YNL233W, strain BNI4, active compounds read low 0.984 | S. cerevisiae deletion strains, locus YNL248C, strain rpa49, active compounds read low 1.01 | S. cerevisiae deletion strains, locus YNL250W, strain rad50, active compounds read low 0.941 | S. cerevisiae deletion strains, locus YNL271C, strain bni1, active compounds read low 0.985 | S. cerevisiae deletion strains, locus YNL298W, strain CLA4, active compounds read low 0.984 | S. cerevisiae deletion strains, locus YNL307C, strain MCK1, active compounds read low 0.976 | S. cerevisiae deletion strains, locus YNL322C, strain KRE1 (second series), active compounds read low 1 | S. cerevisiae deletion strains, locus YNR049C, strain mso1, active compounds read low 1.01 | S. cerevisiae deletion strains, locus YNR052C, strain pop2, active compounds read low 0.997 | S. cerevisiae deletion strains, locus YOL012C, strain htz1 0.866 | S. cerevisiae deletion strains, locus YOL147C, strain pex11, active compounds read low 0.988 | S. cerevisiae deletion strains, locus YOR001W, strain rrp6, active compounds read low 0.996 | S. cerevisiae deletion strains, locus YOR061W, strain CKA2, active compounds read low 1.01 | S. cerevisiae deletion strains, locus YOR069W, strain VPS5, active compounds read low 0.998 | S. cerevisiae deletion strains, locus YOR070C, strain gyp1, active compounds read low 1.01 | S. cerevisiae deletion strains, locus YOR080W, strain dia2, active compounds read low 0.986 | S. cerevisiae deletion strains, locus YOR083W, strain WHI5, active compounds read low 1 | S. cerevisiae deletion strains, locus YOR106W, strain vam3, active compounds read low 1 | S. cerevisiae deletion strains, locus YOR136W, strain idh2, active compounds read low 0.974 | S. cerevisiae deletion strains, locus YOR144C, strain elg1, active compounds read low 0.99 | S. cerevisiae deletion strains, locus YOR184W, strain ser1, active compounds read low 0.995 | S. cerevisiae deletion strains, locus YOR231W, strain MKK1, active compounds read low 1.03 | S. cerevisiae deletion strains, locus YOR265W, strain rbl2, active compounds read low 0.994 | S. cerevisiae deletion strains, locus YOR270C, strain vph1, active compounds read low 1 | S. cerevisiae deletion strains, locus YOR290C, strain snf2, active compounds read low 1.03 | S. cerevisiae deletion strains, locus YOR316C, strain cot1, active compounds read low 0.988 | S. cerevisiae deletion strains, locus YPL051W, strain arl3, active compounds read low 1 | S. cerevisiae deletion strains, locus YPL055C, strain LGE1, active compounds read low 0.991 | S. cerevisiae deletion strains, locus YPL078C, strain atp4, active compounds read low 1 | S. cerevisiae deletion strains, locus YPL106C, strain sse1, active compounds read low 0.983 | S. cerevisiae deletion strains, locus YPL240C, strain hsp82, active compounds read low 1.02 | S. cerevisiae deletion strains, locus YPL241C, strain CIN2, active compounds read low 1.01 | S. cerevisiae deletion strains, locus YPL256C, strain CLN2, active compounds read low 1.02 | S. cerevisiae deletion strains, locus YPR119W, strain clb2, active compounds read low 0.979 | S. cerevisiae deletion strains, locus YPR141C, strain kar3, active compounds read low 0.984 | S. cerevisiae deletion strains, locus YPR163C, strain tif3, active compounds read low 0.985 | S. cerevisiae deletion strains, locus YPR167C, strain met16, active compounds read low 0.986 | S. cerevisiae deletion strains, strain wtn01, active compounds read low 0.95 | S. cerevisiae strains, strain wild type, active compounds read low 0.999

Reference: PubChem BioAssay AID1159580 (chemical genetic matrix, 2015)
